From PubChem BioAssay
CHRM1 agonist: activates human CHRM1 receptor | CHO-K1 hM1, Fluo-8 calcium fluorescence, agonist mode; 0% DMSO, 100% acetylcholine EC100 | activation, % at 3 µM | actives 0.33% (n = 360,000) | AID 588814;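 active = activation above the run's mean compound activation plus 3 SD, cut at about 16% in these data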;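 note: peak over basal fluorescence ratio within a 140 s kinetic read after compound addition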
Target sequence (P11229 whole entry, looked up): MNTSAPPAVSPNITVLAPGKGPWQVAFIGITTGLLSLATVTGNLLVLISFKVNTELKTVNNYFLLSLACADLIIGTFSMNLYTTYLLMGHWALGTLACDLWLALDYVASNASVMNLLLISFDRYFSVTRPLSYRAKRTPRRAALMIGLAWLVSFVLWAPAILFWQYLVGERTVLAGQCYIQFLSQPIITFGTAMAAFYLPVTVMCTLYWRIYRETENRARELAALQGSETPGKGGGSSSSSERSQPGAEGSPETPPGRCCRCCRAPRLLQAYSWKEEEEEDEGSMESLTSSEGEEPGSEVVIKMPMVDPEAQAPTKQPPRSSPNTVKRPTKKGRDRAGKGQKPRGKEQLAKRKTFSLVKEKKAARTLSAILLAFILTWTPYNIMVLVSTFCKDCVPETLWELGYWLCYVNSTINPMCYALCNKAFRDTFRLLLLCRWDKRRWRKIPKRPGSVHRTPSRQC
M1 PAM: human CHRM1 positive allosteric modulation; CHO-K1 hM1, Fluo-8 calcium fluorescence, ACh EC20; 0% = ACh EC20, 100% = maximal ACh; actives 0.088% (n = 360,000); P11229; AID 588819; activation, % at 3 µM; in the data active = activation above about 19%, passing the limit was not always enough
M1 PAM parental: counter-screen for M1 PAMs: effect in parental CHO-K1 cells; ATP EC20, Fluo-8 calcium fluorescence; 0% at ATP EC20, 100% at ATP max; activation, % at 3 µM; AID 602247; actives 0.02% (n = 360,000);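 active = activation above the run cutoff, the mean activation of all test compounds plus 3 SD, cut at about 40% in these data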;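 note: peak over basal fluorescence ratio in a 140 s read after ATP addition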
CHO-K1 Ca antag: nonselective inhibitor or artifact in parental CHO-K1 cells. actives 0.6% (n = 360,000). inhibition, % at 3 µM. ATP-induced calcium, Fluo-8 fluorescence;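 active = inhibition above a per-plate cutoff, the plate's mean sample inhibition plus 3 SD, cut at about 24% in these data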;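 note: 0% = DMSO plus EC80 ATP and 100% = DMSO alone without ATP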
M1 ag parental: nonselective activator or artifact in parental CHO-K1 cells; Fluo-8 calcium fluorescence; scaled to maximal ATP response, vehicle zero; activation, % at 3 µM; actives 0.48% (n = 360,000); AID 602248; in the data active = activation above about 15%;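 note: untransfected CHO-K1 host cells lacking M1 receptor as counterscreen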
CHRM1 antagonist: antagonists of human M1 muscarinic receptor; P11229; CHO-K1 hM1, Fluo-8 calcium fluorescence, ACh EC80 antagonist; inhibition, % at 3 µM; actives 1.3% (n = 360,000); AID 588852;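 active = percent inhibition above its own plate's cutoff, namely the mean of that plate's compound wells plus 3 SD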;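 note: peak over basal fluorescence ratio during 140 s after agonist addition; 0% = ACh EC80 plus DMSO and 100% = DMSO alone without agonist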
Numbers without * were called inactive. Compounds with a hit are over-represented: about 2.4% of the library has one in this group of screens.

SMILES | CHRM1 agonist | M1 PAM | M1 PAM parental | CHO-K1 Ca antag | M1 ag parental | CHRM1 antagonist
Cc1cccn2c(=O)c(/C=C(\C#N)C(N)=O)c(N3CCN(Cc4ccc5c(c4)OCO5)CC3)nc12 | -7.6 | -26.6 | -1.9 | 9.7 | 0.7 | 70.2*
Cn1c(CCN2CCOCC2)nc2cc(NC(=O)COc3ccccc3)ccc21 | -5.2 | 4.6 | -2.0 | 25.7* | 0.1 | 11.0
CC(=O)Nc1ccc(NC(=O)COc2cccc3c2OC(C)(C)C3)cc1 | -1.9 | 10.1 | 15.1 | -10.9 | 1.4 | -5.1
c1ccc(CN2CCN(C(c3ccccc3)c3nnnn3Cc3ccccc3)CC2)cc1 (stereo not drawn) | -8.0 | -3.4 | 17.9 | -8.2 | 0.0 | -19.0
CC(C)OC(=O)Nc1ccc2c(c1)N(C(=O)N1CCN(C)CC1)c1ccccc1CC2 | 2.0 | -22.5 | 8.4 | -5.8 | 2.4 | 78.2*
COc1c(Cl)cnn(-c2ccc(Cl)c(Cl)c2)c1=O | -12.9 | 15.4 | 25.7 | -5.9 | 16.8* | -7.3
O=C(CSc1nc2c(c(=O)[nH]1)CCC2)Nc1ccccc1Cl | -1.7 | 9.8 | 16.9 | -13.8 | 1.0 | -15.2
O=C(Nc1ccc(O)cc1)/C(=C\C=C\c1ccccc1)NC(=O)c1ccccc1 | -1.3 | -10.7 | 8.3 | -4.5 | 3.0 | 22.1
Cc1cc(C)cc(OCC(=O)OCC(=O)NCc2cccs2)c1 | -4.3 | 3.6 | -11.2 | 30.9* | 0.1 | 10.2
Cc1ccc2c(cnn2C(=O)CCC(=O)N2CCCCC2C)c1 (stereo not drawn) | -7.0 | 2.7 | -0.1 | -7.2 | 0.8 | -10.1
O=C(CNC1CCCCCC1)Nc1ccc(S(=O)(=O)NC2CC2)cc1 | -11.5 | -27.4 | 11.8 | -27.9 | 4.1 | 31.6*
COc1cc(C(=O)OCC(=O)Nc2sccc2C(N)=O)cc(OC)c1OC | -0.4 | -10.0 | 12.9 | -1.8 | 7.8 | 33.4
CSc1nc(N)c(C(=O)N(c2ccccc2)c2ccccc2)s1 | -7.2 | 6.8 | 3.2 | -13.7 | -0.5 | -12.1
O=C1NC(Cc2ccccc2)c2nc3cc(F)c(F)cc3c(=O)n2-c2cc3ccccc3cc21 (stereo not drawn) | -5.1 | -0.2 | -6.0 | 7.5 | 0.5 | 11.1
CC1(C(=O)OCC(=O)NC(=O)NCc2ccccc2)CC1(Cl)Cl (stereo not drawn) | -6.2 | 7.9 | 19.1 | -10.4 | 15.2* | -3.7
CCn1c(COc2ccccc2C)nnc1SCC(=O)Nc1cc(C)on1 | 5.3 | 12.4 | 12.5 | -17.6 | -0.1 | -10.2
CCCn1nnnc1NCc1ccc(F)cc1 | -6.9 | 11.3 | 19.4 | 9.9 | 14.2 | -8.1
COc1ccc(CCC(=O)OCC(=O)c2ccc(C)cc2)cc1 | -9.8 | 10.5 | 21.4 | -11.7 | -0.2 | -14.2
COC(=O)C1=C(C)NC(C)=C(C(=O)OC)C1c1ccco1 | -2.6 | 8.8 | 6.2 | -3.2 | 18.6* | 0.2
CCC(=O)NCC(c1ccco1)N1CCN(c2ccc(OC)cc2)CC1 (stereo not drawn) | 8.0 | 10.8 | 6.9 | -0.9 | 17.3* | -10.3
CC(=O)N1c2ccc(S(=O)(=O)N3CCC(C(=O)N4CCC(C)CC4)CC3)cc2CC1C (stereo not drawn) | -3.7 | 4.5 | 7.9 | -17.2 | 1.5 | -8.6
CCC(C)(C)c1ccc(OCCCC[n+]2cccc(C)c2)c(C(C)(C)CC)c1 | 6.9 | -25.7 | 28.2 | 9.8 | 14.4 | 25.3*
COc1ccc(C2=NS(=O)(=O)N(C)C(C(=O)NCc3ccccc3)=C2)cc1OC | 3.1 | 0.8 | 23.2 | -9.8 | 4.0 | -12.3
N#C/C(=C\c1ccc(N2CCOCC2)o1)C(=O)Nc1ccc(O)cc1 | 9.5 | -5.5 | 3.4 | 4.5 | 16.4* | 9.4
COCC(C)NC(=O)c1ccc(CN2CCc3ccccc3C2)cc1 (stereo not drawn) | -9.3 | -25.5 | -4.0 | 15.7 | -0.1 | 64.9*
SMILES | CHRM1 agonist | M1 PAM | M1 PAM parental | CHO-K1 Ca antag | M1 ag parental | CHRM1 antagonist
O=C(Nc1ccccc1N1CCN(C(=O)c2ccc(Cl)cc2)CC1)c1ccc(Br)cc1 | -1.9 | -4.7 | -8.2 | 26.7* | 0.2 | 9.5
Cc1c(C(=O)NCc2cccc([N+](=O)[O-])c2)sc(=O)n1Cc1ccc(F)cc1 | -9.2 | -33.3 | 4.7 | -7.7 | 4.8 | 39.2*
Cc1ccc(S(=O)(=O)N2CCC(C(=O)OC(C)C(=O)NC3CCCCC3C)CC2)cc1 (stereo not drawn) | -3.0 | 0.2 | 13.9 | -12.0 | 3.5 | 3.8
CC(=O)NC(Cc1ccccc1F)C(=O)NC1CCN(C(=O)Nc2ccc(C)cc2)CC1 (stereo not drawn) | -0.5 | 10.3 | 14.1 | -4.4 | 0.4 | -11.2
CC(=O)c1ccc(N2CCN(CC(O)COC(c3ccccc3)c3ccccc3)CC2)cc1 (stereo not drawn) | -14.2 | -36.4 | 17.6 | 14.8 | 2.3 | 91.0*
COc1ccc(Cl)cc1NC(=O)NN1CCN(C)CC1 | -0.5 | 2.2 | -0.3 | -5.3 | 0.7 | 0.7
O=C(Nc1ccc(S(=O)(=O)NCc2ccccc2)cc1)Nc1ccc2c(c1)OCO2 | 3.3 | -11.5 | 10.1 | 4.8 | 10.1 | 27.1*
C=CCc1c(O)c(CC)cc2c(C)cc(=O)oc12 | -7.3 | 16.7 | 10.1 | -2.3 | 0.0 | -7.8
COc1ccc(NC(=O)CSc2ccccn2)cc1OC | 0.1 | 6.7 | 16.1 | -2.6 | -0.3 | -4.7
O=C1NN=C2CCCCCCC12 (stereo not drawn) | -7.5 | -29.3 | 8.7 | -0.9 | 0.3 | 97.8*
CSCc1ccc(C(=O)OCc2nc3ccccc3s2)o1 | -6.5 | -8.8 | 19.6 | -14.0 | 0.9 | 2.3
O=C(Nc1ccc(Cl)c(Cl)c1)Oc1ccc(NC(=O)c2ccco2)cc1 | 3.4 | -12.8 | -5.9 | 34.0* | 3.5 | 17.9
CC(OC(=O)c1ccccc1C(=O)N(C)c1ccccc1)C(=O)Nc1ccccc1[N+](=O)[O-] (stereo not drawn) | -4.0 | 5.2 | 1.3 | -3.6 | 0.3 | -0.4
CCc1nnc(N/N=C/c2cc(Br)c(O)cc2O)n1N | -1.3 | 15.8 | -0.8 | 7.3 | 0.5 | -18.4
NC(=NC(=O)c1ccc(Cl)cc1)N1N=CCC1c1ccccc1 (stereo not drawn) | 2.3 | 8.3 | -9.0 | 25.4* | -0.7 | 5.2
Cc1cccc2cc(CN(CCN3CCOCC3)C(=O)Nc3ccccc3F)c(=O)[nH]c12 | -4.3 | 0.7 | -14.3 | 30.0* | 0.7 | -7.6
